# Most compounds without a hit are left out; they make up all but 10% or so of the library.
# RORgamma inh: qHTS for inhibitors of ROR gamma transcriptional activity. Nuclear receptor ROR-gamma (Mus musculus), P51450. Drosophila S2 Gal4-RORgamma UAS-luciferase reporter, 20 h. Potency, µM (titrated, usually from 53.6 µM), without a hit: at the top dose activity change, negative = inhibition, actives largely listed as inhibitors. 5.4% of 310,000 active. AID 2551, 2010; further: on the % scale 0 is the no-effect control and ±100 the full control effect; nearly all actives have a fitted effect of over 60% in size
# Target sequence (P51450 whole entry, looked up, the tested form may be a part): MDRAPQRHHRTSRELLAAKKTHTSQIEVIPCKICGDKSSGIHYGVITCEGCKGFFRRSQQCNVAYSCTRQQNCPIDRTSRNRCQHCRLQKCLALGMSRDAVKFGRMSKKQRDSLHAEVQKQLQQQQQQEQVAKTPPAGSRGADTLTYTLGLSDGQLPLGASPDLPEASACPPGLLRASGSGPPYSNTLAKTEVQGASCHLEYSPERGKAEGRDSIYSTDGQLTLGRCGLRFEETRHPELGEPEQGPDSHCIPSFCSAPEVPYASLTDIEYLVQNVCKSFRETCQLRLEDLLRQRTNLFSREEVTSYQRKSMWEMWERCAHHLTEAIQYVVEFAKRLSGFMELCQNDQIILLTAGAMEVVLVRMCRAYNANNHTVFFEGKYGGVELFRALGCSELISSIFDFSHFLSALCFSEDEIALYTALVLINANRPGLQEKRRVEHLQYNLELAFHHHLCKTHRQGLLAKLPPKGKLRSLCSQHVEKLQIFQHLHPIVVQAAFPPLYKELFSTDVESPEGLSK
#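 A Gal4/UAS one-hybrid system in insect cells: metallothionein-promoter Gal4–ROR gamma fusion plus Photinus luciferase reporter. Copper sulfate 700 uM final, 20 hr ambient incubation, luminescent detection after 10 min with reagent.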
# SW480 rerep: A quantitative high throughput screen for small molecules that induce DNA re-replication in SW480 colon adenocarcinoma cells | AID 624297, 2012 | Potency, µM (doses to about 46.1 µM), for the others: at the highest dose re-replication activation, usual class: activators | SW480 DNA re-replication, Hoechst DNA content imaging, 48 h | 1.8% of 340,000 active; further: % of control where 0% means no effect; nearly all actives have a fitted effect of over 55% in size
#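 Quantitative HTS format with DMSO vehicle controls; 48 hr drug incubation at 37 C, then 40 min Hoechst staining and scanning imager measurement at 405 nm excitation.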
# KB-3-1 cytotox: qHTS assay for MDR1-selective chemotherapeutics: Primary screen using the parental adenocarcinoma cell KB-3-1 | KB-3-1 viability, CellTiter-Glo ATP luminescence, 72 h | Potency, µM (series often up to 46.1 µM), usual class: cytotoxic | 1.4% of 400,000 active | AID 1347075, 2019; further: on the % scale 0 is the no-effect control and ±100 the full control effect; nearly all actives have a fitted effect of over 60% in size
#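 Parental KB-3-1 adenocarcinoma cells in phenol-red-free DMEM with 10% FBS were pin-treated with compounds at several concentrations, incubated 72 h at 37 °C, and viability read by CellTiter-Glo luminescence; concentration-effect curves were fitted after normalization.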
# MCF10A rerep: A quantitative high throughput screen for small molecules that induce DNA re-replication in MCF 10a normal breast cells; MCF 10A DNA re-replication, Hoechst nuclear intensity, 48 h; 2.9% of 350,000 active; Potency, µM (titrated, usually from 46.1 µM), without a hit: at the top dose activity, positive = re-replication, hits mostly activators; AID 624296, 2012; further: % of control where 0% means no effect; nearly all actives have a fitted effect of over 50% in size
# KB-V1 cytotox: qHTS assay for MDR1-selective chemotherapeutics: Primary screen using the drug-selected MDR subline cells KB-V1; KB-V1 MDR cells viability, CellTiter-Glo, 72 h; Potency, µM (top dose mostly 46.1 µM), most hits filed as cytotoxic; 3.4% of 400,000 active; further: on the % scale 0 is the no-effect control and ±100 the full control effect; nearly all actives have a fitted effect of over 60% in size
#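 Luminescent ATP read-out (CellTiter-Glo, 10 min) measures survival of drug-selected KB-V1 MDR cells after 72 h, 37 degrees C compound exposure. Medium: phenol-red-free DMEM, 10% FBS. Values from fitted concentration-response curves.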
# Gal4-VP16 FLuc: VP16 counterscreen qHTS for inhibitors of ROR gamma transcriptional activity; Drosophila S2 Gal4-VP16 UAS-luciferase, luminescence, 20 h; Potency, µM (highest dose often 53.6 µM), inactives show at the top dose activity, negative = inhibition, actives largely listed as inhibitors; 3.5% of 310,000 active; AID 2546, 2010;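 further: Gal4-VP16 expression switched on by copper sulfate through the metallothionein promoter; on the % scale 0 is the no-effect control and ±100 the full control effect; nearly all actives have a fitted effect of over 50% in size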
# * hit, by the source's call; i = inactive; u = inconclusive; x = no result shown; [ ] = another dose, or the depositor's remark. The call rests on the fitted dose curve; in most records, active means well fitted curve in the direction sought with a large enough effect; inconclusive means small, poorly fitted or top-dose-only effect, or another doubt; inactive means no such curve, though single readings can be large; an effect the other way counts as inactive or inconclusive. Potency means the concentration at half of the fitted maximal effect.
SMILES,RORgamma inh,SW480 rerep,KB-3-1 cytotox,MCF10A rerep,KB-V1 cytotox,Gal4-VP16 FLuc
COc1ccc(C(=O)c2cn[nH]c2-c2cc(C)ccc2O)cc1,1%,-24%,i,0%,i,0%
Cc1ccc(-c2ccc(C3C4C=CCC(C)C4C(=O)N3Cc3ccccc3)c(F)c2)cc1 (centres undefined),-1%,x,x,x,x,-5%
Cc1ccc(-c2cc(-c3ccc(F)cc3)nc(N)c2C#N)o1,0%,12µM*,i,3.7µM*,i,-28%
CC(C)(C)c1ccc(C(=O)NCCc2csc3nc(-c4ccccc4F)nn23)cc1,x,x,i,x,i,x
CCCCC1CN2C(CCC(C)C2c2ccc(Br)cc2)C(=O)O1 (centres undefined),5%[10 µM],x,x,x,x,1%[10 µM]
CC(NC(=O)c1ccccc1)C(=O)NC1=NCCS1 (centres undefined),12%,-12%,i,2%,i,10%
COc1ccc(OC)c2c(/C=C/c3ccc(N(C)C)cc3)ccnc12,x,x,i,x,i,x
CCC(=NCc1ccccc1)c1c(C(F)(F)F)[nH]n(-c2nc3ccccc3s2)c1=O,8.9µM*,-11%,i,-1%,i,-17%
NNC(=O)COc1ccc(-c2n[nH]c(C(F)(F)F)c2-c2ccc(Br)cc2)c(O)c1,u,-79%,i,18µM*,i,u
Cc1cccc(/C=N/NC(=O)c2cc(C3CC3)nc3ccccc23)n1,u,-5%,i,-1%,i,u
CCn1cc2nc(SCc3ccc(F)cc3)n(CCc3ccccc3)c(=O)c2n1,x,x,i,x,i,x
CN(C)c1ccc(NC(=O)CSc2nnc(-c3cccs3)n2Cc2ccco2)cc1,13%,3%,u,27%,7.3µM*,0%
Cc1cccc(C(C)C)c1NC(=O)COC(=O)CCN1C(=O)C2CC=CCC2C1=O (centres undefined),7%,-37%,i,9%,i,-2%
CN(C(=O)c1cccc(NC(=O)Cc2ccc(NC(=O)C3CCCN(C(=O)C4CCCCC4)C3)cc2)c1)C1CCCC1 (centres undefined),x,u,i,15%,i,x
CC1(C(=O)NS(=O)(=O)C2CC2)CCCN(C(=O)c2c(F)cccc2F)C1 (centres undefined),x,x,i,x,i,x
O=C(CN1CCN(c2ccc(O)cc2)CC1)Nc1cc(S(=O)(=O)N2CCCCC2)ccc1Cl,43%,-1%,i,6%,8.2µM*,-7%
CC1(c2ccc3c(c2)OCO3)NC(=O)N(CC(=O)Nc2ccccc2[N+](=O)[O-])C1=O (centres undefined),x,-2%,i,-1%,15µM*,x
Cc1ccc(NC(=O)CN(C)S(=O)(=O)c2ccc3c(c2)n(C)c(=O)c(=O)n3C)cc1C,x,x,i,x,i,x
c1ccc(Nc2nc(-c3ccoc3)nc3ccccc23)cc1,u,x,x,x,x,-11%
COc1ccc(S(=O)(=O)N2CCCCCC2)cc1N(C)S(=O)(=O)c1ccccc1,36%,0%,i,12µM*,u,1%
COc1ccc(-n2cc(C(=O)OCc3ccc(Cl)cc3)c3ccccc3c2=O)cc1,x,x,i,x,i,x
CNc1ccc(/C=C\CCCO)cn1,x,x,i,x,i,x
CC(CN1CCN(Cc2ccccc2)CC1)c1ccccc1 (centres undefined),-4%,-2%,i,-3%,i,-11%
NS(=O)(=O)c1ccc(NC(=S)Nc2ccn(Cc3cccc4ccccc34)n2)cc1,10µM*,u,u,-3%,u,u
CCC(CC)C(=O)N(CCc1ccc(OC)cc1)Cc1nc2ccccc2c(=O)[nH]1,5µM*,21µM*,i,23µM*,u,10µM*
SMILES,RORgamma inh,SW480 rerep,KB-3-1 cytotox,MCF10A rerep,KB-V1 cytotox,Gal4-VP16 FLuc
Cc1csc2nc(O)c(C(=O)NCCCc3ccccc3)c(=O)n12,x,-1%,u,1%,16µM*,x
CCOc1ccc(C(C)NC(=S)NC2CCCCC2)cc1 (centres undefined),3.2µM*,u,i,3%,i,10µM*
COc1ccc(NS(=O)(=O)c2ccc(NC(=O)c3ccc(CN4CCOCC4)cc3)cc2)cc1,14µM*,u,u,u,i,3%
Cc1nn(CCc2n[nH]c(=S)n2-c2ccc(F)cc2)c(C)c1[N+](=O)[O-],u,0%,i,-2%,i,-6%
CCCCN(C)S(=O)(=O)c1cc(-c2cc(C)no2)ccc1C,x,x,i,x,i,x
COc1ccc(CN(C(=O)c2nsc(Cl)c2Cl)C(C(=O)NC2CCCC2)c2ccc(C)cc2)cc1 (centres undefined),-13%,u,u,u,u,-22%
O=C1NC(c2cccc(OCc3ccccc3)c2)Nc2ccccc21 (centres undefined),x,1.8µM*,0.58µM*,2.3µM*,0.65µM*,x
CNc1nc(C23CC4CC(CC(C4)C2)C3)cs1,10µM*,13%,u,u,i,-25%
C=CCOC(=O)N[C@@H](c1cccs1)C(C(C)=O)C(C)=O,7%,x,x,x,x,-2%
O=C(CSc1nc(=O)n(Cc2ccco2)c2c1CCC2)NCc1ccccc1Cl,x,x,i,x,i,x
Cc1cnc(NC(=O)c2cc3ccccc3o2)s1,6.3µM*,-9%,i,2%,i,13µM*
Cc1nc(SCC(=O)Nc2ccccc2)c2oc3ccccc3c2n1,11%,-7%,i,12µM*,i,-8%
CC(=O)Nc1nonc1-c1nnc(SCc2ccccc2C)n1C,x,x,i,x,i,x
COc1cc(CNCc2ccccn2)ccc1OCc1c(Cl)cccc1Cl,14µM*,u,i,u,u,20µM*
Cc1ccc(C)c(S(=O)(=O)N2CCN(Cc3ccc(O)c4ncccc34)CC2)c1,2µM*,u,u,u,u,3.2µM*
Cc1ccc2c(c1)COc1c3ccc(C(=O)N[C@@H](CO)C(C)C)cc3nn1-2,2%,-17%[9.22 µM],i,-7%,i,-6%
CC(C)CC(=O)NC(=S)Nc1ccc(N2CCCC2)c(Cl)c1,0.4µM*,-7%,i,9%,i,2.8µM*
COc1ccc(C(=O)/C=C/c2cn(CC(O)CN3CCCCCC3)c3ccccc23)cc1OC (centres undefined),x,x,u,x,i,x
Cc1ccc(Cl)cc1N1CCN(CCCNc2ncnc3onc(-c4ccc(F)cc4)c23)CC1,x,x,i,x,i,x
